# Measured values: PubChem BioAssay AID1117361 (Southern Research Institute, 2015)
# In all, about 3,600 compounds went through this assay and about 900 (25%) were called active. How the calls were made is not given here. Not all results are given here. Entries with a potency or affinity are not part of this list.
# Molecular target: Protein Tat (Human immunodeficiency virus type 1 group M subtype B (isolate HXB2)) (UniProt P04608)
# Test: inhibitors of Tat binding to TAR RNA, dose response, counter-screen for Vif-APOBEC3G degradation inhibitor project, biochemical, fluorescence polarization, FAM-labeled TAR RNA (AID 1117361)
# Conditions: outcome: dose series up to 100 µM unless noted; series mostly up to 100 µM
row,SMILES,outcome
1,CCOc1ccccc1C(=S)NC1CCCCC1,inactive
2,CCOC(=O)C(NC(=O)NC1CCCCC1)(c1ccccc1)C(F)(F)F (configuration not stated),inactive
3,COc1cc(CN2CCNC(=O)C2CC(=O)N(Cc2nccn2C)C(C)C)cc(OC)c1 (configuration not stated),inactive
4,CCOCC(=O)Nc1nc2ccc(OC)cc2s1,inactive
5,CC(NC(=O)c1cccs1)C(c1cccs1)N1CCN(Cc2ccccc2)CC1 (configuration not stated),inactive
6,COCCCN1C(=O)C(O)=C(C(C)=O)C1c1ccccn1 (configuration not stated),inactive
7,CCOc1ccc(OCC)c(S(=O)(=O)NCc2ccc3c(c2)OCO3)c1,inactive
8,COC(=O)CC(NS(=O)(=O)c1cccs1)c1cccc2ccccc12 (configuration not stated),inactive
9,Cc1ccc(SCCNC(=O)c2cccc([N+](=O)[O-])c2C)cc1,inactive
10,CCOC(=O)Cn1c(=O)oc2cc(S(=O)(=O)Nc3c(C)cc(C)cc3C)ccc21,inactive
11,CCOc1ccc(Br)cc1/C=N/O,inactive
12,O=C(CN1C(=O)c2ccccc2C1=O)NCC(=O)OCC(=O)c1cccc([N+](=O)[O-])c1,inactive
13,O=C1CN(C(=O)COC(=O)C23CC4CC(CC(O)(C4)C2)C3)c2ccccc2N1,inactive
14,COc1ccc(NC(=O)CCc2nc(-c3ccccc3F)no2)cc1,inactive
15,O=C(NCCCN1CCOCC1)c1ccc(Br)s1,inactive
16,CC1CCN(C(=O)CCc2nc3cc(S(=O)(=O)N(C)C)ccc3n2C)CC1,inactive
17,CCC(CC)NC(=O)Nc1ccc(F)cc1F,inactive
18,CCC(CC)c1nc2cc(OC)c(OC)cc2c(=O)o1,inactive
19,CCOC(=O)C1CCCC12Nc1cccc3cccc(c13)N2 (configuration not stated),inactive
20,Oc1ccc(C2Nc3cccc4cccc(c34)N2)c(O)c1,inactive
21,CCCCc1nc2sc3c(=O)[nH]cnc3c2c2c1CCCC2,inactive
22,Cc1cccnc1Nc1nc(-c2ccc(O)c(O)c2)cs1,inactive
23,CC(C)(C)C(=O)OCc1nc(-c2ccc(O)c(O)c2)cs1,inactive

row,SMILES,outcome
1,CCc1nnc(NC(=O)c2ccc(S(=O)(=O)N(CC(C)C)CC(C)C)cc2)o1,inactive
2,CCCNC(=O)c1ccc(-c2nc3ccccc3s2)s1,inactive
3,Cc1nnc(SCCCn2c(N3CCN(c4ccccc4)CC3)nc3c2c(=O)[nH]c(=O)n3C)s1,inactive
4,NCCCSC1=NCCCN1,inactive
5,COc1ccccc1NC(=O)C1=C(C)Nc2nnnn2C1c1ccccn1 (configuration not stated),inactive
6,CCCCCOC(=O)C1=C(C)Nc2nnnn2C1c1ccccc1Cl (configuration not stated),inactive
7,COc1cccc(N2C(=O)C3ON(c4ccccc4)C(c4cccs4)C3C2=O)c1 (configuration not stated),inactive
8,COc1ccc(N2CCN(CC(=O)c3c(C)n(C)c4ccc(OC)cc34)CC2)cc1,inactive
9,CN1CCN(CCCNC(=O)C2CC(=O)N(C3CCCCC3)C2)CC1 (configuration not stated),inactive
10,C=CCn1c(C)cc(C(=O)COC(=O)C2CC(=O)N(Cc3ccccc3)C2)c1C (configuration not stated),inactive
11,CC1C/C(=N/N2C(=O)CSC2=S)CC(C)(C)C1 (configuration not stated),inactive
12,COCCNc1nc2c(c(=O)n(C)c(=O)n2C)n1Cc1cccc(C)c1,inactive
13,CCOc1cc(C(=O)Nc2cc(C)ccn2)cc(OCC)c1OCC,inactive
14,COc1ccc(S(=O)(=O)n2nc(OC(=O)c3ccc(C)cc3)cc2N)cc1,inactive
15,Nc1ccc(N=Nc2ccc(O)cc2)c(N)n1,inactive
16,COCCn1c(SCC(=O)N2CCC(C)CC2)nc2c([nH]c3ccccc32)c1=O,inactive
17,Cn1nc(C(F)(F)F)c2cc(C(=O)NC3CC3)sc21,inactive
18,O=[N+]([O-])c1ccc(CNc2ccc(F)cc2)s1,inactive
19,COc1cccc(CN2CCSCC2)c1,inactive
20,CCOc1ccc(N(CC(=O)Nc2cccc(OC)c2)S(=O)(=O)c2c(C)noc2C)cc1,inactive
21,CCN1CCN(S(=O)(=O)c2cccs2)CC1,inactive
22,O=[N+]([O-])c1ccc(O)c2ncccc12,inactive
23,O=c1c2ccccc2c(-c2ccccc2)nn1-c1cc(Cl)ccc1[N+](=O)[O-],inactive

row,SMILES,outcome
1,Cc1ccccc1CS(=O)(=O)Cc1ccc(C(=O)N2CCOCC2)o1,inactive
2,O=C(COC(=O)Cc1cccc(C(F)(F)F)c1)NCC1CCCO1 (configuration not stated),inactive
3,COc1ccc(CC(=O)Nc2ccc(-c3csc(C)n3)cc2)cc1,inactive
4,O=C(O)/C=C/c1ccc(S(=O)(=O)N2CCN(CCN3C(=O)C4C5C=CC(C5)C4C3=O)CC2)cc1 (configuration not stated),inactive
5,COc1ccc(-n2c(SCC(=O)NNC(=O)c3ccccc3C)nnc2-c2ccncc2)cc1,inactive
6,CC(C)(C)c1cc(N/C=C\c2nnnn2-c2ccc(Br)cc2)no1,inactive
7,CC(/C=C/c1ccco1)=N\NC(=O)c1cccnc1,inactive
8,O=C(Nc1ccc2c(c1)oc1ccccc12)c1cccnc1,inactive
9,CCCCn1cnc2c1c(=O)n(C)c(=O)n2C,inactive
10,COc1ccc(/C=N/NC(=O)Cn2cnc3c2c(=O)n(C)c(=O)n3C)c(OC)c1OC,inactive
11,O=C(c1cc(COc2ccc(F)cc2F)on1)N1CCN(C2CCCC2)C(=O)C1,inactive
12,CC(C)CCn1cnc2c([nH]c3cccc(Cl)c32)c1=O,inactive
13,CCCS(=O)(=O)N1CCC(C(=O)NCCCN(CC)c2cccc(C)c2)CC1,inactive
14,CCc1nnc(NC(=O)C(NS(=O)(=O)c2ccc3c(c2)OCCO3)C(C)C)s1 (configuration not stated),inactive
15,Nc1nc(SCc2nc(-c3ccccc3)no2)[nH]c(=O)c1-c1ccccc1,inactive
16,Cc1ccc(-c2nnn(CC(=O)N(c3ccc(F)cc3)C(C(=O)NC3CCCC3)c3ccco3)n2)o1 (configuration not stated),inactive
17,O=C(CC(=O)NN=Cc1ccc2c(c1)CCC2)NN=Cc1ccc2c(c1)CCC2,inactive
18,O=S(=O)(c1ccc(NC(=S)N/N=C/c2ccc(O)c(O)c2)cc1)N1CCOCC1,inactive
19,Cc1[nH]c2ccccc2c1C(=O)CN1CCC(C(N)=O)(N2CCCCC2)CC1,inactive
20,C[C@H](NC(=O)c1ccco1)C(=O)Nc1cccc([N+](=O)[O-])c1,inactive
21,CCNS(=O)(=O)c1ccc(NS(=O)(=O)c2cc(C)ccc2C)cc1,inactive
22,N/C(=N\OC(=O)COc1ccc2ccccc2c1)c1ccccn1,inactive
23,Cc1ccc(-c2nn3c(C)nnc3s2)cc1NC(=O)CSc1ccc(Cl)cc1,inactive

row,SMILES,outcome
1,COc1ccc(C)cc1-n1c(SCC(=O)Nc2cc(C)on2)nc2sc(C)c(C)c2c1=O,inactive
2,CCCCn1c(CCNC(=O)CC)nc2ccccc21,inactive
3,CCC(C)(C)NC(=O)C(c1ccc(F)cc1)N(Cc1ccco1)C(=O)c1cnccn1 (configuration not stated),inactive
4,CC(OC(=O)c1cccnc1)C(=O)NCc1ccc2c(c1)OCO2 (configuration not stated),inactive
5,O=C(COC(=O)c1ccccc1Br)Nc1nnc(-c2ccccc2)o1,inactive
6,Cc1cc(C)cc(NC2=CC(=O)CC(c3ccco3)C2)c1 (configuration not stated),inactive
7,O=C(O)CCCC(=O)NCCc1cccc(Cl)c1,inactive
8,COc1ccc(OC)c(C(=O)CSc2nnnn2C)c1,inactive
9,COc1ccc(CSc2nnnn2C)cc1F,inactive
10,CCOC(=O)C1(CCOC)CCN(Cc2cnc(-c3cccc(C)c3)nc2)CC1,inactive
11,CCOC(=O)c1c(C)[nH]c(C(=O)COC(=O)CSCC(=O)N(CC)CC)c1C,inactive
12,Cc1ccc(-c2csc(NC(=O)c3ccc(-c4ccccc4)cc3)n2)o1,inactive
13,Cc1ccc(NCc2nnc(SCc3ccc(C#N)cc3)n2Cc2ccco2)c(C)c1,inactive
14,c1ccc(Nc2ccccn2)cc1,inactive
15,CN(Cc1nc(-c2cccnc2)no1)S(=O)(=O)c1ccccc1,inactive
16,Cc1cccc2c1c1ccc3c(c1n2C)C(=O)C=CC3=O,inactive
17,CCOC(=O)c1csc(N)c1-c1ccc([N+](=O)[O-])cc1,inactive
18,CCOc1ccc(NC(=O)C2CCCN(S(=O)(=O)c3c(C)nn(C)c3C)C2)cc1 (configuration not stated),inactive
19,COc1ccccc1N1CCN(C(=O)c2oc3cc(C)c(C)cc3c2C)CC1,inactive
20,CC(C)c1ccc(-c2nc(N3CCCCCC3)nc3n[nH]c(N)c23)cc1,inactive
21,Cc1ccc(S(=O)(=O)N(CC(=O)NCCC2=CCCCC2)Cc2ccccc2F)cc1,inactive
22,O=[N+]([O-])c1ccc2c(c1)S(=O)c1ccccc1-2 (configuration not stated),inactive
23,COC(=O)CSc1nc2cc(C)cc(C)c2cc1C#N,inactive

row,SMILES,outcome
1,COc1cccc(C(=O)Nc2nc3c(s2)CN(C)CC3)c1,inactive
2,NC(=S)N=Nc1c(O)n(C2OC(=O)c3ccccc32)c2ccccc12 (configuration not stated),inactive
3,CCOc1ccccc1C(=O)NCC(=O)OCC(=O)NCCc1ccc(S(N)(=O)=O)cc1,inactive
4,COC(=O)c1c(C)[nH]c(C=O)c1-c1ccccc1,inactive
5,COC(=O)C(O)(CC(=O)c1ccc(OC)cc1)C(F)(F)F (configuration not stated),inactive
6,CCCC(NCC(=O)Nc1ccccc1C(=O)NC1CC1)c1ccccc1 (configuration not stated),inactive
7,O=C(C1CCC(CNS(=O)(=O)c2cccc3cccnc23)CC1)N1CCCC1 (configuration not stated),inactive
8,COc1ccc(NC(=O)C2CCCN2S(=O)(=O)c2cccc3cccnc23)c(OC)c1 (configuration not stated),inactive
9,O=C(Nc1ccc(-c2noc(-c3cccs3)n2)cc1)c1cccnc1,inactive
10,COc1ccc(-c2nc(C(N)=O)c3[nH]c(=O)n(-c4cccc(Cl)c4)c3n2)cc1OC,inactive
11,O=c1cc(-c2ccc(O)cc2)oc2cc(O)c(C3OC(CO)C(O)C(O)C3O)c(O)c12 (configuration not stated),inactive
12,CSCCC(NC(=O)C1CCC(C)CC1)C(=O)NCc1ccco1 (configuration not stated),inactive
13,Cc1ccc(-n2c(SCC(N)=O)nc3c([nH]c4ccccc43)c2=O)cc1,inactive
14,CN1C(=O)c2ccccc2C(C(=O)O)C1c1cccc(F)c1 (configuration not stated),inactive
15,Cc1cc(O)c(C(C)C)cc1N=Cc1ccc([N+](=O)[O-])cc1,inactive
16,Cc1ccc(-n2ncc3c(=O)[nH]cnc32)c(C)c1,inactive
17,O=C(NC1CCCCC1)C(c1ccc(Cl)cc1)N(C(=O)c1ccccn1)c1cccnc1 (configuration not stated),inactive
18,COc1ccccc1NC(=O)c1cc2ccc(O)cc2o/c1=N\O,inactive
19,COC(=O)CSc1nnc(CNC(=O)Cc2ccccc2)n1-c1ccccc1OC,inactive
20,CCOC(=O)CSc1nnc(CNC(=O)c2cc(OC)c(OC)c(OC)c2)n1C,inactive
